Experimental data as given in PubChem BioAssay (NCI).
About 79,000 compounds went through this panel and 15% of them were active in at least one assay; those are over-represented in the sample as a whole. Active and inactive are the calls of the source. No stated cut-off is given here; in the data, active means growth inhibition above about 70%; inactive means the rest. Where a SMILES comes first, the peptide text is derived from it.

experiment: NCI Yeast Anticancer Drug Screen. Data for the bub3 strain (AID 167); conditions: S. cerevisiae bub3 mutant strain, at 50.0 µM, active compounds read high
How it was run: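 Steps: expose the mutant yeast strain to compound; grow alongside vehicle-treated cultures; measure growth; express inhibition against the vehicle cultures.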

SMILES | growth inhibition
CC(C)CC(NC(=O)C(NC(=O)C(N)C(C)O)C(C)C)C(=O)O (stereo not drawn) (H-Thr-Val-Leu-OH; configuration not given here) | 4.75% (inactive)
CCOc1cc[n+](C)c2ccc(C)cc12 | 21.5% (inactive)
Nc1ncnc(N)c1NC(=O)CCCCc1ccccc1 | 1.4% (inactive)
CCN(CC)CCN(CC)CCN(CC)CC | 4.1% (inactive)
O=C1NN(c2ccccc2)C(=O)C2C3c4ccccc4C(c4ccccc43)C12 (stereo not drawn) | -2.4% (inactive)
Cn1c2c(c3ccccc31)C(=O)CC2(C)C | -30.6% (inactive)
CCCCCCCC(=O)Nc1ccc(-n2c(=O)cc(C)n2C)cc1 | -7.7% (inactive)
O=C(NC/C=C/Br)NC1CCNc2ccccc21 (stereo not drawn) | 20.2% (inactive)
CC(C)/C=C1\CCC(CN(C)C)C1=O (stereo not drawn) | 75% (active)
CCOC(=O)CNc1nc(Cl)nc(NCC(=O)OCC)n1 | 28.9% (inactive)
Cc1c(F)c(F)c(-c2c(F)c(F)c(C)c(F)c2F)c(F)c1F | -16.2% (inactive)
O=C(O)c1ccnc2c(S(=O)(=O)O)cccc12 | 3.25% (inactive)
O=C(NC(Cc1c[nH]c2ccccc12)C(=O)O)C(=O)c1c[nH]c2ccccc12 (stereo not drawn) | 15.2% (inactive)
O=C(O)c1ccc(Nc2nc3ccccc3nc2-c2cccs2)cc1 | 12.2% (inactive)
COc1ccc(-c2cc(-c3cc(-c4ccc(OC)cc4)on3)no2)cc1 | -35.5% (inactive)
CC1OC(OCC2COC(O)(Oc3c(-c4ccc(O)c(O)c4)oc4cc(O)cc(O)c4c3=O)C(O)C2O)C(O)C(O)C1O (stereo not drawn) | 8.05% (inactive)
CCOC(=O)CC1(C)OCCO1 | 21.3% (inactive)
NC(Cc1c[nH]c2ccc(Br)cc12)C(=O)O (stereo not drawn) | -29.8% (inactive)
COC(=O)C(CCC1(C)OCCO1)=[N+]=[N-] | -19.1% (inactive)

SMILES | growth inhibition
CCNC(CC(N)=O)C(=O)O (stereo not drawn) | -26.4% (inactive)
CCN(CC)CCO/N=C(\c1ccccc1)c1ccccn1 | 10.7% (inactive)
Cc1ccc(S(=O)(=O)Oc2nc3ccccc3nc2N(S(=O)(=O)c2ccc(C)cc2)S(=O)(=O)c2ccc(C)cc2)cc1 | 5.95% (inactive)
CCOc1ccccc1/C=C/C(=O)O | -22.1% (inactive)
COc1cc(C)cc2c(-c3c(O)cc(O)c4c3CC(C)N[C@H]4C)cc(-c3cc(-c4c(O)cc(O)c5c4CC(C)N[C@H]5C)c4cc(C)cc(OC)c4c3O)c(O)c12 (stereo partly drawn) | -13.9% (inactive)
CCOC(=O)c1cc2c(oc1=O)-c1cc(C)ccc1OC2C (stereo not drawn) | -38.4% (inactive)
CC(=O)Oc1cc(C=O)ccc1O | -7.25% (inactive)
Cc1n(Cc2ccccc2)nc2sc(N)n[n+]12 | -4.65% (inactive)
COC1OC2COC(c3ccccc3)OC2C(OS(=O)(=O)c2ccc(Br)cc2)C1OS(=O)(=O)c1ccc(Br)cc1 (stereo not drawn) | -11.8% (inactive)
COC(=O)C1=C(C)NC(C)=C(C(=O)OC)C1c1cccc(N=O)c1 | 26.6% (inactive)
Nc1cc2c(cc1Br)-c1cc(Cl)c(Cl)cc1C2=O | -2.1% (inactive)
Nc1cnc(N)nc1 | 11.8% (inactive)
CCC(/C=N/Nc1ccc([N+](=O)[O-])cc1[N+](=O)[O-])(CC)CC | -2.85% (inactive)
CN(C)c1ccc(-c2nc(N)nc3c2CCCC3)cc1 | -6% (inactive)
O=C1C(=C(c2ccc([N+](=O)[O-])cc2)N2CCOCC2)C(=O)c2ccccc21 | 1.75% (inactive)
O=C(OC1CCCC1)c1ccccc1 | -10.2% (inactive)
CC(C)CC(NC(=O)c1ccccc1C(=O)O)C(N)=O (stereo not drawn) | 6.2% (inactive)
CC(C)=CCCC(=O)C(c1nc2nnc(N)n2[nH]c1=O)c1nc2nnc(N)n2[nH]c1=O | 1.6% (inactive)
CCC(=O)N1CCN(C(=O)CC)CC1 | 1.95% (inactive)
